The results in this text go back to PubChem BioAssay (NCI).

The panel holds about 83,000 compounds, 20% with a hit somewhere; the sample as a whole holds those more often.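 Single-dose data. Exposure time 48 hours. Values below 10 considered active.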 Values without a mark were called inactive. Activity calls are given as the source filed them.

Assay in all cases: NCI-60 one-dose screen, 48 h (100 = growth as untreated, 0 = no growth, -100 = all killed)
One test has as its system HT29 colon. The settings on record: 10 µM unless noted.
The subject of the next test is SNB-75 CNS. To be noted: 10 µM unless noted.
The test system of a further test is SNB-19 CNS. The settings on record: 10 µM unless noted.
A further test relates to U251 CNS. To be noted: 10 µM unless noted.
In a further test the test system is PC-3 prostate. To be noted: 10 µM unless noted.
For a further test, the system named is SK-MEL-5 melanoma. To be noted: 10 µM unless noted.
For the next test, the system named is UACC-62 melanoma. The settings on record: 10 µM unless noted.
For another test, the system named is SK-MEL-28 melanoma. The settings on record: 10 µM.
The test system of another test is SK-MEL-2 melanoma. To be noted: 10 µM unless noted.
The next test deals with SN12C renal. The settings on record: 10 µM unless noted.
Another test concerns UO-31 renal. To be noted: 10 µM unless noted.
The subject of a further test is TK-10 renal. To be noted: 10 µM unless noted.
A further test has as its system ACHN renal. The settings on record: 10 µM unless noted.
The test system of a further test is CAKI-1 renal. To be noted: 10 µM unless noted.
The subject of the next test is A498 renal. To be noted: 10 µM unless noted.
Another test has as its system CCRF-CEM leukemia. To be noted: 10 µM unless noted.
Another test deals with MOLT-4 leukemia. To be noted: 10 µM unless noted.
In another test the test system is SR leukemia. The settings on record: 10 µM unless noted.
A further test relates to LOX IMVI melanoma. The settings on record: 10 µM unless noted.
The next test has as its system EKVX NSCLC. To be noted: 10 µM unless noted.

With `COc1cccc(-c2nn(C)c3sc(C(=O)NCCN4CCN(c5ccccc5F)CC4)cc23)c1`, the growth in the test with HT29 colon is 17%; in the test on SNB-75 CNS it was 64.8%; in the test with SNB-19 CNS it was 92.4%; in the test with U251 CNS it was 59%; in the test on PC-3 prostate, 38.3%; in the test on SK-MEL-5 melanoma, -79.6% (active). Further, the growth with UACC-62 melanoma was -72.1% (active); with SK-MEL-28 melanoma, -75.2% (active); in the test on SK-MEL-2 melanoma, 99.4%; in the test on SN12C renal, 60.9%; in the test on UO-31 renal, 65.9%; with TK-10 renal, 83.9%. For the same compound, the growth with ACHN renal is 85.3%; in the test with CAKI-1 renal it was 68%; in the test on A498 renal it was 39%; in the test with CCRF-CEM leukemia, 1.87% (active); in the test with MOLT-4 leukemia, 7.79% (active); with SR leukemia it was -39.5% (active).

As to `O=c1c2cc(F)cc(Cl)c2sc2c(Cl)nc3ccccc3c12`, the growth was 101% with HT29 colon; 84.6% in the test with SNB-75 CNS; 96.5% in the test with SNB-19 CNS; 105% with U251 CNS; 98.9% in the test on PC-3 prostate; 92.2% in the test on UACC-62 melanoma. Further, the growth with LOX IMVI melanoma is 80.9%; with SK-MEL-28 melanoma, 108%; in the test on SK-MEL-2 melanoma, 108%; with EKVX NSCLC it was 97.9%; in the test with SN12C renal it was 76.8%; in the test with UO-31 renal, 72.6%. The growth was 151% in the test on TK-10 renal; 95.3% in the test on ACHN renal; 90.7% in the test on CAKI-1 renal; 103% with A498 renal; 86.9% in the test on CCRF-CEM leukemia.

With `O=C(/C=C/c1cccc(Cl)c1)OCc1ccc2cc1OCC#C/C=C\C#CCO2`, the growth with HT29 colon was 89.3%; with SNB-75 CNS, 80.9%; in the test with SNB-19 CNS, 93.9%; in the test on U251 CNS, 102%; with PC-3 prostate, 96.2%; in the test with SK-MEL-5 melanoma it was 106%. Moreover, the growth was 89.2% in the test with UACC-62 melanoma; 88.4% in the test on LOX IMVI melanoma; 113% in the test on SK-MEL-2 melanoma; 115% with EKVX NSCLC; 95.7% in the test with SN12C renal; 80.2% in the test on UO-31 renal. For the same compound, the growth with TK-10 renal was 122%; in the test with ACHN renal it was 99.4%; in the test on CAKI-1 renal it was 101%; in the test with A498 renal, 76.7%; in the test on MOLT-4 leukemia it was 73.2%; with SR leukemia, 63%.

On to `FC(F)(F)c1cccc(Nc2nc(-c3ccccc3)nc3ncccc23)c1`, for which the growth in the test on HT29 colon is 15%; in the test with SNB-75 CNS it was 91.4%; in the test on SNB-19 CNS, 100%; in the test on U251 CNS it was 58.3%; with PC-3 prostate, 6.17% (active); in the test on SK-MEL-5 melanoma, -91.4% (active). Also, the growth with UACC-62 melanoma is -50.6% (active); in the test on SK-MEL-28 melanoma it was -84.6% (active); in the test with SK-MEL-2 melanoma it was 104%; in the test on SN12C renal, 75.8%; in the test with UO-31 renal, 82.4%; in the test with TK-10 renal, 94.2%. Moreover, the growth in the test on CAKI-1 renal is 40.4%; in the test on A498 renal, -4.48% (active); in the test on CCRF-CEM leukemia it was -21.6% (active); in the test with MOLT-4 leukemia, 7.45% (active); in the test on SR leukemia, -37.4% (active).

Regarding `COc1ccc(OC)c(NC(=O)/C(C#N)=C/c2ccco2)c1`, the growth was 91.8% with HT29 colon; 82.2% in the test with SNB-75 CNS; 93.8% in the test on SNB-19 CNS; 94.2% in the test with U251 CNS; 89.7% in the test on PC-3 prostate; 102% in the test with SK-MEL-5 melanoma. Besides, the growth in the test on UACC-62 melanoma is 86.5%; in the test with LOX IMVI melanoma, 98.2%; in the test with SK-MEL-28 melanoma, 104%; with EKVX NSCLC, 94%; in the test with SN12C renal it was 101%; in the test with UO-31 renal, 67.8%. Further, the growth in the test with TK-10 renal is 114%; in the test with ACHN renal, 93.6%; with CAKI-1 renal, 90.4%; with A498 renal it was 101%; in the test on MOLT-4 leukemia, 78.7%; with SR leukemia it was 74.3%.

With `CN(C)c1ccc(N=Cc2ccc(N3CCOCC3)cc2)cc1`, the growth was 84.2% in the test on HT29 colon; 81.3% with SNB-75 CNS; 90.9% with SNB-19 CNS; 46.6% in the test on U251 CNS; 54.1% in the test on PC-3 prostate; 82% in the test with SK-MEL-5 melanoma. Also, the growth with UACC-62 melanoma was 84.8%; in the test with LOX IMVI melanoma, 74.3%; in the test on SK-MEL-28 melanoma, 114%; in the test on SN12C renal it was 79%; in the test on UO-31 renal, 71.4%; in the test on TK-10 renal it was 116%. The growth in the test with ACHN renal was 88.8%; in the test on CAKI-1 renal, 86.6%; in the test on A498 renal it was 91.7%; in the test on CCRF-CEM leukemia, 58.8%; in the test on MOLT-4 leukemia, 65.2%; in the test on SR leukemia it was 75.6%.

On to `O=c1oc2ccc(Br)cc2c(=O)n1-c1ccc(Br)cc1F`, for which the growth is 34.8% in the test with HT29 colon; -42.4% (active) in the test with SNB-75 CNS; 16.9% in the test on SNB-19 CNS; -5.99% (active) in the test on U251 CNS; -4.81% (active) in the test with PC-3 prostate; -84.8% (active) in the test on SK-MEL-5 melanoma. The growth in the test on UACC-62 melanoma is -40.7% (active); in the test with LOX IMVI melanoma, 2.66% (active); in the test with SK-MEL-28 melanoma, -22.6% (active); in the test on EKVX NSCLC, 3.25% (active); with SN12C renal, -1.73% (active); with UO-31 renal it was -19.5% (active). Further, the growth in the test with TK-10 renal is 18.9%; with ACHN renal, -6.06% (active); with CAKI-1 renal it was -10.6% (active); with CCRF-CEM leukemia it was 9% (active); in the test with MOLT-4 leukemia, -16.6% (active); in the test on SR leukemia, 3.7% (active).

Turning to `Cc1ccc(C)c(-c2csc(Nc3ccc(C)c(C)c3)n2)c1`, the growth is 4.56% (active) in the test with HT29 colon; 34% in the test on SNB-75 CNS; 84% in the test with SNB-19 CNS; 8.11% (active) in the test on U251 CNS; 63.9% in the test with PC-3 prostate; -92.3% (active) with SK-MEL-5 melanoma. In addition, the growth is 49.2% with UACC-62 melanoma; -67.9% (active) in the test on LOX IMVI melanoma; -93.3% (active) with SK-MEL-28 melanoma; 66.3% in the test on SN12C renal; 40.3% in the test on UO-31 renal; 51.6% with TK-10 renal. Also, the growth in the test on ACHN renal was 58.9%; in the test with CAKI-1 renal, 78.2%; in the test with A498 renal, 65.7%; with CCRF-CEM leukemia it was 6.99% (active); in the test with MOLT-4 leukemia it was 24.9%; with SR leukemia, -6.45% (active).

As for `CCOC(=O)c1cc2c(n1Cc1cc(OC)cc(OC)c1)-c1oncc1CCC2`, the growth was 6.58% (active) in the test with HT29 colon; 16.3% in the test on SNB-75 CNS; 28.5% in the test on SNB-19 CNS; 17.3% in the test on U251 CNS; 33.2% in the test with PC-3 prostate; 1.12% (active) in the test with SK-MEL-5 melanoma. Besides, the growth in the test on UACC-62 melanoma was 31.6%; in the test with LOX IMVI melanoma, 25.3%; in the test on SK-MEL-28 melanoma, 53.3%; in the test on SN12C renal it was 38.3%; with UO-31 renal, 18.5%; with TK-10 renal, 56.6%. Moreover, the growth in the test with ACHN renal was 37.6%; in the test with CAKI-1 renal, 42.2%; in the test on A498 renal, -14.5% (active); in the test on CCRF-CEM leukemia, 9.16% (active); in the test on MOLT-4 leukemia, 18%; in the test with SR leukemia it was 9.52% (active).
